# PubChem BioAssay (NCI)
# Compounds without any hit were thinned out: in the full panel of roughly 79,000, 15% have a hit. Unmarked numbers belong to inactive results. Calls of active or inactive are those of the source. Rule as the data show it: active = growth inhibition above about 70%; inactive = the rest.
# What was measured:
# [1] = NCI Yeast Anticancer Drug Screen. Data for the rad50 strain (AID 155);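 also: 0% = growth of vehicle-only cultures of the same strain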; details: S. cerevisiae rad50 strain growth inhibition, stronger effect = higher value
# Procedure, shortened: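 Yeast carrying a defined DNA repair defect were exposed to test compounds, and growth was compared with vehicle-treated controls to give percent inhibition.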
# [2] = NCI Yeast Anticancer Drug Screen. Data for the mec2-1 strain (AID 157); details: S. cerevisiae mec2-1 strain, stronger effect = higher value
# Procedure, shortened: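 Vehicle-treated cultures served as reference for growth inhibition of compound-exposed mec2-1 yeast.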
# [3] = NCI Yeast Anticancer Drug Screen. Data for the sgs1 mgt1 strain (AID 161);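 also: 0% = growth of cultures given vehicle only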; details: S. cerevisiae sgs1 mgt1 strain, stronger effect = higher value
# Procedure, shortened: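 Read-out: growth inhibition vs vehicle controls. Cells: mutant yeast strain deficient in DNA damage repair.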
# [4] = NCI Yeast Anticancer Drug Screen. Data for the cln2 rad14 strain (AID 165);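 also: 0% = growth equal to vehicle treated cultures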; details: S. cerevisiae cln2 rad14 strain, stronger effect = higher value
# Procedure, shortened: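 Each compound was tested on cln2 rad14 yeast. Inhibition of growth was calculated against vehicle-exposed controls.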
# [5] = NCI Yeast Anticancer Drug Screen. Data for the bub3 strain (AID 167); details: S. cerevisiae bub3 mutant strain, stronger effect = higher value
# Procedure, shortened: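 Compounds were applied to a genetically altered yeast strain carrying a cell-cycle control defect. Growth inhibition was scored against vehicle-treated controls.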
# [6] = NCI Yeast Anticancer Drug Screen. Data for the mlh1 rad18 strain (AID 175); details: S. cerevisiae mlh1 rad18 strain growth inhibition, stronger effect = higher value
# Procedure, shortened: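 Vehicle-treated cultures served as the reference for growth inhibition in a yeast strain carrying DNA damage repair alterations exposed to each compound.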
# [7] = at 5.0 µM (retest, dose inferred, filed as 0.5)
# [8] = at 50.0 µM (retest, dose inferred, filed as 5.0)
SMILES,"growth inhibition [1, 7]","growth inhibition [1, 8]",growth inhibition ([1]; at 50.0 µM),"growth inhibition [2, 7]","growth inhibition [2, 8]",growth inhibition ([2]; at 50.0 µM),"growth inhibition [3, 7]","growth inhibition [3, 8]",growth inhibition ([3]; at 50.0 µM),"growth inhibition [4, 7]","growth inhibition [4, 8]",growth inhibition ([4]; at 50.0 µM),"growth inhibition [5, 7] [%]","growth inhibition [5, 8]",growth inhibition ([5]; at 50.0 µM),"growth inhibition [6, 7]","growth inhibition [6, 8]",growth inhibition ([6]; at 50.0 µM)
COc1cc(C2CC(=O)c3ccccc3O2)ccc1O (stereo not given),0%,98% (active),89% (active),10%,99% (active),92.7% (active),17%,98% (active),92.2% (active),-16%,97% (active),88.7% (active),26,97% (active),90.7% (active),15%,98% (active),89.5% (active)
Clc1nnc(Cl)s1,3%,36%,29.1%,8%,54%,21.6%,2%,67%,19.4%,1%,9%,25.9%,5,72% (active),23.9%,5%,53%,18.9%
COc1cc(NCc2ccc3nc(-c4ccccc4)c(N)nc3c2)cc(OC)c1OC,7%,-19%,-8.3%,-1%,-12%,-9.45%,-3%,7%,50%,5%,3%,16.6%,8,-10%,37.2%,-16%,5%,70.3% (active)
CC(O)C(NC(=O)OCc1ccccc1)C(=O)OC(c1ccccc1)c1ccccc1 (stereo not given),0%,95% (active),98% (active),17%,99% (active),97.8% (active),-23%,98% (active),97.5% (active),-3%,96% (active),97% (active),2,97% (active),97.3% (active),10%,97% (active),96.5% (active)
S=C(NN1CCOCC1)SSC(=S)NN1CCOCC1,97% (active),99% (active),99.5% (active),97% (active),99% (active),99.6% (active),94% (active),99% (active),99.6% (active),92% (active),83% (active),99.3% (active),34,99% (active),99.8% (active),77% (active),99% (active),99.5% (active)
N#C/C(=C1C=C/C(=N/O)c2ccccc2/1)c1ccc(Cl)cc1,11%,17%,56%,-6%,26%,77.3% (active),1%,1%,60.8%,-1%,6%,41.1%,-4,61%,34.5%,-9%,28%,72.6% (active)
COc1ccc(CN2COc3c(cc(C)c4cccnc34)C2)cc1,14%,92% (active),65%,8%,93% (active),47.5%,23%,92% (active),64.1%,16%,93% (active),39.9%,-3,95% (active),61.4%,20%,93% (active),79.9% (active)
O=C(O)CCCNc1ncc2c(n1)-c1ccccc1OC2,19%,7%,65.5%,11%,9%,51%,8%,12%,-3.35%,20%,15%,-26%,14,8%,-22.9%,12%,9%,-9.3%
Oc1ccc(Br)cc1C=Nc1c(NC2CCCCC2)oc2ccc(Br)cc12,-4%,9%,-9.35%,3%,-2%,39.4%,11%,22%,41.8%,-18%,0%,37%,-12,43%,53.4%,-4%,29%,50.5%
CC(C(=O)O)C(N)C(=O)O (stereo not given),-1%,4%,99.5% (active),-1%,-6%,99.6% (active),-2%,2%,99.3% (active),6%,-6%,99.5% (active),4,-7%,99.6% (active),-2%,3%,99.5% (active)
